Compound activity from PubChem.
Dicer inh: inhibitors of human Dicer processing of pre-microRNA; 47,000 compounds, 6% hits; cat-ELCCA pre-miR-21 Dicer processing, chemiluminescence; hits give high values; z-score at 25 µM; in the data active = z-score above about 3, passing the limit was not always enough;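 note: higher signal means more uncleaved substrate so more Dicer inhibition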
Of the large screens only hits and unclear results are named; the others gave an inactive call. The entries come from a sample that favours hits as a whole.

C=CCn1c(SCC)nc2c(c1=O)C1(CCCC1)Cc1ccccc1-2	none
C/C=C(\C)C(=O)Nc1ccccc1CC1c2ccccc2CCN1C (centres undefined)	none
COc1ccc(NS(=O)(=O)c2ccc(NS(=O)(=O)c3ccc(C)cc3)cc2)nn1	none
CCOC(=O)NC(=S)Nc1cccc(C)n1	none
Nc1nc(NCc2cccs2)nn1-c1ccccc1	Dicer inh 4.3
COc1ccc(C2Oc3ccc(Cl)cc3C=C2[N+](=O)[O-])cc1 (centres undefined)	none
Cc1ccc(C(=O)Nc2cnc3sc(C)nn3c2=O)cc1	Dicer inh 4.8
Cc1nn2c(=O)c(NC(=O)c3ccc(Cl)cc3)cnc2s1	none
Nc1c(C(=O)N2CCOCC2)sc2nc(-c3ccccc3)cc(C(F)(F)F)c12	none
O=C1C(=O)N(Cc2ccc(Cc3ccc(CN4C(=O)C(=O)c5ccccc54)cc3)cc2)c2ccccc21	none
OC1CCN(CC(O)COc2ccc(Cl)c(Cl)c2)CC1 (centres undefined)	none
Fc1ccc(N/N=C/Cc2nnnn2-c2ccccc2)c(F)c1	Dicer inh 3.9
COc1ccc(C2C(C#N)=C(N)Oc3n[nH]c(-c4ccc5c(c4)OCO5)c32)cc1OC (centres undefined)	none
O=C(N/N=C/c1ccc(C(F)(F)F)cc1)c1nc2ccccc2nc1C(F)(F)F	none
Cc1ccc(O)c(-c2ccnc3cc(-c4ccccc4)nn23)c1	none
CN1C(=O)COc2ccc(-c3ccnc4cc(-c5ccc(Cl)cc5)nn34)cc21	none
COc1ccccc1NC(=O)Nc1nnc(COc2ccccc2F)s1	Dicer inh 4.8
CC1CCN(S(=O)(=O)c2cccc3c(S(=O)(=O)N4CCC(C)CC4)cccc23)CC1	none
Cc1nnc(N2C(=O)C(O)=C(C(=O)c3cccs3)C2c2ccc(C(C)(C)C)cc2)s1 (centres undefined)	none
CC(C)(C)N1C(=O)C(c2ccccc2)S/C1=N\N=C\c1cccc([N+](=O)[O-])c1 (centres undefined)	none
COc1ccc(N2CCN(S(=O)(=O)c3ccc(Cl)cc3)CC2)cc1	none
O=C(OCCN1CCOCC1)C1c2ccccc2Oc2ccccc21	none
Cc1nnc(SCC(=O)c2ccc(F)cc2)s1	none
CNc1ncnc(Oc2ccc(Cl)cc2)c1[N+](=O)[O-]	none
COc1ccccc1/C=C/c1nc2ccccc2n1C	none
O=C(O)CCCCCCCC(=O)c1ccccc1	none
CCOC(=O)NC(=S)c1ccc(OC)cc1	none
Cn1ncc2c(NNS(=O)(=O)c3ccccc3)ncnc21	none
CC(C)(C)c1csc(-c2ccc(/C=N/Nc3ccccn3)cc2)n1	none
N#Cc1c(C(F)(F)F)cc(-c2ccccc2)nc1S/C=C(\O)c1cc2ccccc2o1	none
COC(=O)c1ccccc1N1C(=O)C2C3c4ccccc4C(c4ccccc43)C2C1=O (centres undefined)	Dicer inh 4.2
Cc1[nH]nc(-c2ccc(O)cc2O)c1Oc1ccccc1	none
O=C(O)c1nccnc1C(=O)Nc1ccc(Oc2cccc(C(F)(F)F)c2)nc1	none
CC(=O)Oc1ccc2occ(C(=O)c3ccc(Cl)cc3)c2c1	none
Cc1ccc(-c2nc(NC(=O)Nc3ccc(F)cc3)sc2C)cc1Cl	none
O=S(=O)(Cc1ccc(Cl)cc1Cl)CC(O)Cn1ccc(C(F)(F)F)n1 (centres undefined)	none
Cc1ccc(-c2nc3cc(Cl)ccc3o2)cc1N	none
CSC1=N/C(=C\c2ccc(Cl)cc2)C(=O)N1CCOc1ccc(Cl)cc1	Dicer inh 3.6
CC(C)(C)c1ccc(-c2nnnn2Cc2c(Cl)cccc2Cl)cc1	none
CN1C(=O)C2(/C(=C(/O)c3ccc(F)cc3)C(=O)C(=O)N2CCCN2CCOCC2)c2ccccc21 (centres undefined)	none
Cc1ccc(S(=O)(=O)N/N=C/C(=O)O)cc1	none
CCOC(=O)c1cc(=O)c2ccc(O)cc2o1	none
COc1ccc(OC)c(C2Oc3ccccc3C3CC(c4ccccc4O)=NN32)c1 (centres undefined)	Dicer inh 5.97
O=[N+]([O-])c1cccc(-c2noc(CSC3=NCCN3Cc3ccccc3)n2)c1	none
COc1ccc(/C(O)=C2\C(=O)C(=O)N(CCCN3CCOCC3)C2c2ccc(OC)cc2)cc1 (centres undefined)	none
ONC(=Nc1cccc(C(F)(F)F)c1)c1ccccc1	none
N#Cc1cccnc1N1CCN(C(=O)Nc2ccccc2)CC1	none
O=C(O)c1cc2ccc3ccccc3c2s1	Dicer inh 4.1
COc1cccc(C2C(C(=O)OCc3ccccc3)=C(C)NC3=C2C(=O)CC(C)(C)C3)c1OC (centres undefined)	none
Cc1cccnc1N1C(=O)C2C3c4ccccc4C(c4ccccc43)C2C1=O (centres undefined)	none
COC(=O)c1cc(S(=O)(=O)n2nc(C)cc2C)c(N2CCCC2)cc1N1CCCC1	none
CCCCOc1ccc(C2c3c(oc4ccccc4c3=O)C(=O)N2c2ccccn2)cc1OCC (centres undefined)	Dicer inh 4.61
COC(=O)c1cc(OC)c(OC)cc1N1C(=O)CCC1=O	none
CCCCOC(=O)Nc1ccc(N(CC)CC)cc1	none
O=C(Nc1ccc(Cl)cc1)O/N=C\c1ccc(C#Cc2ccccc2)cc1	none
COc1cc(NC(=O)c2c(-c3ccccc3Cl)noc2C)cc(C(F)(F)F)c1	none
CCCCN1Cc2c(n(CC(N)=O)c3cc(-c4ccccc4)nn3c2=O)C1=O	none
COC(=O)c1c(NC(=O)c2sc3ccccc3c2Cl)sc(C)c1C	none
O=c1[nH]c2ccc(NCc3ccc4c(c3)OCO4)cc2[nH]1	none
CSc1nnc2c(n1)OC(C1CC=C(C)CC1)Nc1ccccc1-2 (centres undefined)	Dicer inh 3.2
CCC(=O)Nc1nonc1-c1nc2ccccc2n1CCC(C)C	none
CCOC(=O)C(=CNNC(=O)C1C2C=CC(C2)C1C(=O)O)C(=O)OCC (centres undefined)	none
COc1cc(OC)cc(C(=O)Nc2nc3c(s2)Cc2cc(OC)ccc2-3)c1	none
Nc1nc(Nc2ccc(Cl)cc2)n[nH]1	Dicer inh 5.4
CN(C)C=NC1=C(c2ccccc2)C(=O)c2ccccc21	none
Oc1cccc(Nc2nc(-c3cccnc3)cs2)c1	none
Cc1cc(C)c2c(N)c(C(=O)c3ccc(-c4ccccc4)cc3)sc2n1	none
CSC1=N/C(=C/c2cccnc2)C(=O)N1CCOc1ccccc1Cl	none
Cc1c(C)c(C)c(S(=O)(=O)Oc2ccc([N+](=O)[O-])cc2)c(C)c1C	Dicer inh 4.7
Cc1ccc(-c2nc3cc(NC(=O)c4ccc([N+](=O)[O-])o4)ccc3o2)cc1	none
Cc1nn2c3c(cnc2c1-c1ccc(F)cc1)C(=O)CC(c1ccco1)C3 (centres undefined)	none
COC(=O)c1nc2c(C)cccn2c1F	Dicer inh 3.1
Nc1ccc([N+](=O)[O-])cc1C(=O)NNC(=O)c1cccnc1Oc1ccccc1	none
O=C(O)COCC(=O)Nc1ccccn1	none
COc1ccc(/C(O)=C2\C(=O)C(=O)N(CCCN(C)C)C2c2ccc(N(C)C)cc2)cc1 (centres undefined)	none
O=S(=O)(/N=C(\NNC(=S)Nc1cccc(C(F)(F)F)c1)N1CCCC1)c1ccccc1	none
COc1ccc(C2C(C(=O)c3ccco3)=C(O)C(=O)N2c2nnc(C)s2)cc1OC (centres undefined)	none
O=S1(=O)/N=C(/O)c2ccccc2Sc2ccccc21	Dicer inh 3.5
CCN(CC)CC(=O)Nc1c(C#N)cnn1-c1ccccc1	Dicer inh 4.7
COc1ccc(CCN2C(=O)CSC2=Nc2ccc(F)c(Cl)c2)cc1OC	none
